# Data taken from PubChem BioAssay (NCI).
# About 83,000 compounds went through this panel and 20% of them were active in at least one assay; those are over-represented in the sample as a whole.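 Note: values are percent growth. 100 is the growth of untreated cells, values between 100 and 0 indicate rising inhibition; between -100 and 0 indicates cell death.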 Unmarked numbers belong to inactive results. The source made the active and inactive calls. How the source made its calls: active means growth percent below 10; inactive means the rest.
# Key:
# Assay in all cases: NCI-60 one-dose screen, 48 h (100 = growth as untreated, 0 = no growth, -100 = all killed)
# Conditions in all cases: 10 µM unless noted
# [1] = system: NCI-H23 lung
# [2] = system: NCI-H226 lung
# [3] = system: NCI-H322M lung
# [4] = system: HOP-62 NSCLC
# [5] = system: NCI-H460 lung
# [6] = system: HOP-92 NSCLC
# [7] = system: NCI-H522 lung
# [8] = system: A549/ATCC NSCLC
# [9] = system: 786-0 renal
# [10] = system: COLO 205 colon
SMILES,growth [1],growth [2],growth [3],growth [4],growth [5],growth [6],growth [7],growth [8],growth [9],growth [10]
NS(=O)(=O)c1ccc(N=Nc2c(O)n(CC(=O)Nc3ccccc3)c3ccccc23)cc1,-19.1% (active),25.3%,52%,10.8%,4.09% (active),77.3%,31.6%,0.913% (active),1.52% (active),27.6%
Cc1ccc(C(=O)CSc2nc3ccc(F)cc3c(=O)n2-c2ccc(Cl)cc2)cc1,46%,-21.9% (active),64.8%,-17.1% (active),22.4%,-2.96% (active),63.8%,60.9%,10.7%,69.9%
N#Cc1c(-c2cccc(O)c2O)cc(-c2ccc3ccccc3c2)[nH]c1=O,52.1%,68.3%,72.7%,49.2%,41.7%,28%,51.3%,84.9%,64.1%,84%
Cc1ccc2c(N)c(C(=O)Nc3ccc(-c4ccccc4)cc3)sc2n1,42.2%,45.1%,73.8%,63.5%,73%,27.1%,53.9%,81.5%,69.3%,90.9%
CN(C)CCOc1ccc(C(=O)C2[C@H](c3ccc(Cl)cc3)[C@@H](c3ccccc3)NC23C(=O)Nc2ccc(Br)cc23)cc1 (stereo not given in full),-2.68% (active),43.7%,53.7%,75.9%,-78.1% (active),23.5%,-2.86% (active),4.59% (active),-72.5% (active),-69% (active)
S=C(NCCc1ccccc1)Nc1ccc(OCc2nc3ccccc3[nH]2)cc1,104%,108%,100%,103%,108%,100%,101%,101%,105%,109%
COc1ccc(CCC2c3c(cc4c(c3OC)OCO4)CCN2C)cc1 (stereo not given),-48.6% (active),-59.3% (active),0.952% (active),-30.2% (active),-89.7% (active),-30% (active),-81% (active),9.85% (active),-67.1% (active),-73.1% (active)
O=C1/C(=C/C2=Cc3ccccc3OC2)SC(=S)N1c1ccccc1F,103%,101%,105%,101%,121%,61.6%,92.6%,96.7%,87.4%,116%
O=C(COc1ccc(NC(=O)Nc2ccc(Cl)c(Cl)c2)cc1)N=Nc1c(O)[nH]c2ccccc12,-43.7% (active),-34.7% (active),28%,-53.1% (active),-63.4% (active),-41% (active),-42.8% (active),-36.3% (active),-71.9% (active),-41.7% (active)
CN(C)CCn1c2ccccc2c2nc3cc4ccccc4cc3nc21,16.6%,26.8%,29.6%,38.3%,-52.1% (active),43.4%,27.5%,-68% (active),-44.3% (active),17.1%
COc1cc2oc(-c3cccc(C(=O)Nc4ccc(Cl)cc4)c3)cc(=O)c2c(OCCNC(=O)[C@H](CCC(=O)OC(C)(C)C)NC(=O)OC(C)(C)C)c1OC,106%,95.9%,98.4%,95.3%,101%,84.2%,89%,92.8%,93.4%,117%
